Test results taken from PubChem BioAssay AID504882 (Broad Institute, 2011).
The whole screen tested about 1,200 compounds, of which about 290 (24%) were called active. Another 9% or so got no clear call; they are omitted. Only a sample is shown. Measured potencies and affinities stand elsewhere. Unmarked numbers belong to inactive results. No rule for the calls is given here.

assay: cytotoxicity in EBV lymphoblastoid cells, dose response, cytotoxicity control, cell-based, plate reader, cherry-picks, set 2 (AID 504882); conditions: EBV lymphoblastoid cells (LCL) viability; series mostly up to 19.5 µM; activity change, negative = cytotoxicity: at the top concentration;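 also: 0% = neutral control wells and -100% = positive control wells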

SMILES | activity change, negative = cytotoxicity
Oc1[nH]c2ccccc2c1N=Nc1c(F)c(F)c(Cl)c(F)c1F | 8.45%
CCn1nnc2cc(C(=O)NCCc3ccccc3F)ccc21 | 10.1%
O=C(Nc1cccc(C(=O)O)c1)Nc1ccccc1Cl | 9.77%
CCc1ccc(/C=N/NC(=O)c2ccccn2)cc1 | -13.3%
Cc1ccc(C(=O)Nc2nnc(SCC(=O)N3CCCc4ccccc43)s2)cc1 | 7.65%
CCC(Oc1ccccc1)C(=O)NC1CCSC1=O (configuration not stated) | 9.69%
O=C(O)/C=C/c1ccc2ccccc2n1 | 22.6%
CN(C)CCN(Cc1ccc(Cl)cc1)c1ccccn1 | 11.6%
Cc1ccc(C(=O)Nc2cccc(C(=O)O)c2)cc1S(=O)(=O)N1CCCCC1 | -1.48%
CCCCN(c1ccccc1)c1ncnc(N)c1[N+](=O)[O-] | 3.49%
O=C(N/N=C/c1cccc(O)c1)c1ccc2c(c1)OCCO2 | 9.59%
O=C(NN1C(=O)C2C3C=CC(C4CC34)C2C1=O)c1cccc(Cl)c1 (configuration not stated) | 20%
CC(C)(C)n1nc(-c2ccc(F)cc2)c2c(N)ncnc21 | 22.3%
COc1cc(OC)cc(-c2cc3nc(C)c(CCC(=O)O)c(C)n3n2)c1 | 8.49%
CN(C)CC(C)(C)CNS(=O)(=O)c1ccc(OC(F)(F)F)cc1 | 15.3%
COc1cccc(C2=CC(=O)C[C@H](c3ccc4c(c3)OCO4)C2)c1 | 4.25%
COC(=O)CN(c1ccccc1F)S(=O)(=O)c1ccc(C)cc1 | -3.06%
CCCCCCNC(=O)O[C@]12C[C@@H](C(=O)OC)[C@@H](C(=O)OC)C[C@@]1(O)CN(S(=O)(=O)c1ccc(C)cc1)C2 | 12.3%
CN(CCNC(=O)C1CCN(S(=O)(=O)N2CCOCC2)CC1)CCc1ccccc1 | 6.51%
O=c1c2cnn(-c3ccccc3)c2nc(-c2cccs2)n1-c1ccc(Cl)cc1 | -2.24%
NNC(=O)c1cccc(COc2ccc3c(c2)CCC3)c1 | 2.55%
S=c1[nH]nc(C2CCCCC2)n1/N=C/c1ccncc1 | -5.82%
N#CC1=C(N)C(C#N)(C#N)C(c2cccnc2)C2CC(c3ccccc3)CC=C12 (configuration not stated) | -16.7%
COc1cc(CC(=O)N(c2ccccc2)c2nc(C)cs2)cc(OC)c1OC | -0.151%
O=C(CN1C(=O)c2ccccc2S1(=O)=O)Nc1ncc(Cl)cc1Cl | 6.69%
Cc1ccc(-n2c(=O)c3c(c4cc(C)ccc4n3C)n(CC(=O)NCC3CCCO3)c2=O)cc1 (configuration not stated) | 6.18%

SMILES | activity change, negative = cytotoxicity
COc1ccc(C)cc1S(=O)(=O)N(CC(=O)Nc1cc([N+](=O)[O-])ccc1C)c1ccc(C)c(C)c1 | 4.1%
O=C(c1sc2cc([N+](=O)[O-])ccc2c1Cl)N1CCOCC1 | 14.3%
Cc1cc(=O)[nH]c(N/N=C/c2ccc(C)o2)n1 | 29.3%
Cc1cc(N=Cc2c(O)ccc3cc(Br)ccc23)no1 | 18.9%
CC(=O)Nc1cccc(-c2cnc(N)c(C(=O)c3cccnc3)n2)c1 | -6.3%
O=C(O)c1cc(=O)c2c(OCC(O)COc3cccc4oc(C(=O)O)cc(=O)c34)cccc2o1 | 6.91%
Cn1cc(SCC(=O)NCC2CCCO2)c2ccccc21 (configuration not stated) | 11.3%
Cc1ccc(-n2c(C)c([N+](=O)[O-])c3ccc(O)c(CN(C)C)c32)cc1 | 5.29%
NC1=NC(=O)NC1(c1ccccc1)c1ccccc1 | 6.16%
Cn1nc(-c2ccc(N3CCOCC3)c(NS(=O)(=O)c3ccccc3)c2)c2ccccc2c1=O | -1.63%
COc1ccccc1N1CCN(C(=O)CCC(=O)N2CCN(c3ccc(F)cc3)CC2)CC1 | 6.56%
COc1ccc(/C=C/C(=O)OCC(=O)NCc2ccco2)cc1OC | -5.65%
COc1ccc2cc(-c3cc(C(=O)OCC(=O)NC4CCS(=O)(=O)C4)c4ccccc4n3)ccc2c1 (configuration not stated) | 13.2%
CCOc1ccc(C(=O)NC(=S)N(Cc2ccccc2)Cc2ccccc2)cc1 | -15.1%
O=C(CCCOc1ccccc1)N1CCN(c2ccccc2)CC1 | 8.48%
CCn1c(CCNC(=O)c2ccc(OC)cc2)nnc1SCc1ccc(Cl)cc1Cl | 10.2%
CC1S/C(=C(\C#N)C(=O)NCc2ccco2)N(Cc2ccco2)C1=O (configuration not stated) | -2.32%
Cc1onc(-c2c(Cl)cccc2Cl)c1C(=O)N[C@@H]1C(=O)N2[C@@H]1SC(C)(C)[C@@H]2C(=O)O | 11.7%
Cc1cc(C)nc(SCC(=O)OCN2C(=O)c3ccccc3C2=O)n1 | 9.98%
Nc1ccccc1SC1CC(=O)N(c2ccccc2Cl)C1=O (configuration not stated) | 14.3%
Cc1ccccc1C(=O)N1CCN(c2ccc(NC(=O)c3ccco3)cc2Cl)CC1 | -22.9%
CCOc1ccccc1NC(=O)Cn1c(=O)sc2ccccc21 | 13.3%
COc1ccc(C(Nc2ccccn2)c2oc(CO)cc(=O)c2O)cc1 (configuration not stated) | 27%
CC(=O)c1ccc(NC(=O)c2noc3c2CCC3)cc1 | 3.06%
O=c1nc(N/N=C/C=C/c2ccccc2)cn[nH]1 | 2.42%
Cc1ccc(S(=O)(=O)NC(CC(C)C)C(=O)NCC(c2ccco2)N2CCCCC2)cc1 (configuration not stated) | -0.485%
